# Screening results (PubChem)
# AMA1 RON2 block: AMA1-RON2 (P. falciparum) interaction inhibition; AlphaScreen AMA1-biotinylated RON2 peptide binding; Potency, µM (titrated, usually from 58.2 µM), for the others: top-dose activity change, negative = inhibition, usual class: inhibitors; hit rate 0.2% among 360,000; AID 720542;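 also: 0% = vehicle wells and -100% = peptide control; nearly all actives have a fitted effect of over 45% in size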
#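 AMA1 (3D7) with his tag at 25 nM final met compounds first, then biotinylated RON2 peptide at 25 nM; detection used donor plus acceptor beads, 10 µg/mL apiece, read by AlphaScreen after 30 min at room temperature.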
# SARS PLpro yeast: SARS-CoV PLP inhibition in yeast; hit rate 0.19% among 330,000; AID 485353; Potency, µM (highest dose often 32.9 µM), inactives show at the highest dose activity, positive = growth rescue, hits mostly activators; S. cerevisiae expressing SARS-CoV PLpro, growth rescue; calls by dose curve; also: 0% is about no effect; nearly all actives have a fitted effect of over 55% in size
# Pf growth 96h: P. falciparum growth inhibition at 96 hours | P. falciparum luciferase reporter growth, 96 h | Potency, µM (titrated, usually from 28.7 µM), for the others: top-dose activity change, negative = inhibition, hits mostly inhibitors | hit rate 6.9% among 320,000 | AID 504834; also: % is scaled to controls: 0 for no effect and ±100 for the full control effect
#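 Readout is luminescence from an integrated firefly luciferase in P. falciparum. Red cells, 2% hematocrit and 0.05% parasitemia final, were cultured with compound through two parasite generations (96 hours) at 37 C, 5% CO2.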
# Pf growth 48h: inhibits P. falciparum growth in the first generation, 48 h; P. falciparum luciferase growth in erythrocytes, 48 h; Potency, µM (series often up to 28.7 µM), for inactives: top-dose activity change, negative = inhibition, hits mostly inhibitors; hit rate 5.9% among 310,000; AID 504832; also: % is scaled to controls: 0 for no effect and ±100 for the full control effect
#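 Parasite viability was followed by luminescence of a genomically integrated firefly luciferase. Cultures held 0.1% parasitemia at 2% hematocrit (final), incubated under 5% CO2 at 37 C.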
# An asterisk follows results filed as active; i = inactive; u = inconclusive; x = not tested or not shown; ! = not active in a repeat; [ ] = remark or other dose. In the library only some 9.4% were active in any assay of this set; here they are far more common. Unless noted, calls follow the shape of the dose curve; as a rule, active = well fitted curve in the direction sought with a large enough effect; inconclusive = small, poorly fitted or top-dose-only effect, or another doubt; inactive = no such curve, though single readings can be large; an effect the other way counts as inactive or inconclusive. Potency is read from the fitted curve at half-maximal effect.
SMILES,AMA1 RON2 block,SARS PLpro yeast,Pf growth 96h,Pf growth 48h
COc1ccc(-c2nsc3c(SCc4ccccc4)ncnc23)cc1,3%,7%,1.9µM*,19%
Cc1ccc(NC(=O)[C@@H]2CCCN2S(=O)(=O)c2ccccc2F)cc1,2%,0%,2%,-12%
Brc1ccc2c(c1)C(OC1CN3CCC1CC3)c1ccccc1CS2 (stereo not drawn),-3%,7%,10µM*,u
Cn1c(SCC(=O)c2ccc3c(c2)OCO3)nnc1C1COc2ccccc2O1 (stereo not drawn),49%,14%,12µM*,u
CCN(CC)C(=O)CSc1nc2ccc(NC(=O)CSc3nnc(COc4ccccc4C)n3C)cc2s1,13%,4%,9.3µM*,u
Cc1cc(C)n(-c2ccc(NC(=O)C3CCN(Cc4ccc(C)o4)CC3)cc2)n1,3%,0%,15µM*,13µM*
CCCN1C(=O)/C(=C2\SC(N3CCCCC3)=NC2=O)c2ccccc21,u,-32%,u,u
CCOc1ccc(-c2c(C(=O)N/N=C/c3ccc(Cl)cc3)nnn2-c2nonc2N)cc1,2%,3%,u,9.3µM*
COc1ccc(NC2c3ccccc3C(=O)N2c2ccccn2)cc1 (stereo not drawn),-9%,1%,12µM*,u
O=C(Nc1cccc(S(=O)(=O)C(F)F)c1)c1ccc(Cl)c(S(=O)(=O)N2CCOCC2)c1,-18%,3%,x,9.3µM*
CCOCCCNC(=O)c1cc2c(-c3ccc(Cl)cc3)nn(C)c2s1,7%,-2%,-7%,x
O=C(Nc1ccc(S(=O)(=O)N2CCC(C(=O)NC3CCCCC3)CC2)cc1)c1ccco1,32%,-2%,26%,u
COc1cc2[nH]c(=O)n(Cc3ccccc3Cl)c(=O)c2cc1OC,-1%,-2%,4.7µM*,-4%
N#Cc1ccccc1CSc1nc2ncc(Br)cc2[nH]1,4%,5%,9%,-10%
O=C(CN1C(=O)/C(=C/c2ccco2)SC1=S)Nc1ccc(C(=O)O)c(O)c1,-6%,u,u,16%
CSc1nnc(Cc2sc(-c3ccccc3)nc2-c2ccccc2)o1,7%,-5%,0%,x
O=C(O)CCS(=O)(=O)Cc1ccccc1Cl,3%,3%,x,8%
Nc1cc(=O)[nH]c(SCc2nnnn2-c2ccc(Cl)cc2)n1,17%,10%,0.21µM*,12%
Cc1ccc(-c2nnc(Nc3ccc(CC(N)=O)cc3)c3ccccc23)cc1S(=O)(=O)NCC1CCCO1 (stereo not drawn),-6%,0%,u,0.83µM*
COc1cc2ccccc2cc1C(=O)Nc1sc2c(c1C(N)=O)CCN(C(C)C)C2,x,-1%,5.9µM*,8.3µM*
COc1ccc(C(CNC(=O)c2ccc(S(=O)(=O)N(C)C)cc2)N2CCCC2)cc1 (stereo not drawn),-14%,2%,u,10µM*
O=C(Nc1nc(-c2ccc(Cl)cc2Cl)cs1)C1CCCO1 (stereo not drawn),1%,-47%,56%,15%
O=C(N/N=C/c1ccc(O)cc1)c1cc(-c2ccccc2)nc2ccccc12,17%,1%,1%,16%
COc1ccc(C)cc1S(=O)(=O)N1CCCCCC1,-1%,-7%,-11%,2.1µM*
Cc1ccc(SC[C@H](CC(C)C)N2CCN(CCc3ccccc3)CCC2=O)cc1,-21%,1%,u,u
SMILES,AMA1 RON2 block,SARS PLpro yeast,Pf growth 96h,Pf growth 48h
CCN(CC)C(=O)CSc1nnc(SCc2ccc(Cl)cc2)s1,-4%,4%,u,u
COc1ccc(C(CNC(=O)c2ccc(S(=O)(=O)N(C)C)cc2)N(C)C)cc1 (stereo not drawn),2%,-1%,20%,-1%
CCCCn1c(=NC(=O)c2cccnc2)c(C#N)cc2c(=O)n3cccc(C)c3nc21,7%,15%,u,x
N#C/C(=C/c1ccc(N2CCCCCC2)o1)c1cccc(F)c1,-7%,-21%,x,-15%
Cc1cc(C)n(-c2ccc(C(=O)N3CCN(S(=O)(=O)c4ccc(C(C)C)cc4)CC3)cc2)n1,1%,18%,u,12µM*
CC(Oc1ccc2c3c(c(=O)oc2c1)CCC3)C(=O)NCc1cccnc1 (stereo not drawn),26%,4%,u,6%
COc1cc(CNC(=O)c2ccccc2NC(=O)C2=C(C)OCCS2)cc(OC)c1OC,-9%,-1%,u,13µM*
COc1cc(N=C(N)N=C(N)N)cc(OC)c1,59%,0%,5%,3%
CCOC(=O)C(=NC(C)(C)C)NNc1cc(Cl)ccc1Cl,-2%[2.32 µM],-40%,9.3µM*,u
COCC(C)n1c(SCC(=O)N2CCOCC2)nc2ccccc2c1=O (stereo not drawn),13%,1%,x,x
Cc1ccc(O)c(NC(=O)c2onc(C)c2Cl)c1,-18%,-4%,-8%,12µM*
O=C1OCCN1/N=C/c1ccc([N+](=O)[O-])o1,12%,-1%,3.8µM*,13µM*!
O=C(c1cccs1)N1CCCC(c2nc3c(nnn3Cc3ccccc3)c(=O)[nH]2)C1 (stereo not drawn),-9%,-4%,5.9µM*,8.3µM*
O=C(CCl)NCCCN(C(=O)C(Cl)Cl)c1ccc([N+](=O)[O-])cc1,0%,2%,7.4µM*,6.6µM*
ClCC1=Nc2cccc3cccc(c23)N1,x,-1%,4.7µM*,4.1µM*
COc1ccc(N(Cc2ccccc2)S(=O)(=O)c2cccc(C(=O)Nc3ncccc3C)c2)cc1,59%,4%,u,u
CN1CCN(S(=O)(=O)c2ccc3ccccc3c2)CC1,0%,-5%,47%,x
OC(CNCc1ccc(F)cc1)(c1ccc(F)cc1)c1ccc(F)cc1,1%,-2%,13µM*,u
OC(CNCCc1ccccc1)COc1ccc(OCC(O)CNCCc2ccccc2)cc1 (stereo not drawn),-21%,1%,3.7µM*,1.7µM*
COc1ccccc1CNC(=O)COc1ccc(S(=O)(=O)N2CCCC2)cc1,-14%,-2%,-28%,13µM*
CCOc1ccccc1-n1c(SCC(=O)NC2CCCC2)nnc1-c1ccoc1C,12%,4%,u,u
COc1ccc(OC)c(CN2CCN(Cc3cc(=O)oc4cc(O)ccc34)CC2)c1,-14%,2%,2.6µM*,3.7µM*
Cc1ccccc1S(=O)(=O)Cc1ccc(C(=O)NCCCN2CCC(C)CC2)o1,-12%,-4%,-2%,14%
C/C(=N\NC(=O)c1cc2ccccc2cc1O)c1cccs1,76%,-4%,13%,57%
